PubChem BioAssay AID778 (Sanford-Burnham Center for Chemical Genomics, 2007)
Among all 96,000 compounds or so, about 20,000 (21%) were called active. A selection follows. A number with no mark means an inactive call.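 Rule for the calls: active = CYP2C19 inhibition above a set limit at 5 µM in the primary screen (cut at about 50% in these data); inactive = the rest.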

Molecular target: Cytochrome P450 2C19 (Homo sapiens) (UniProt P33261)
Experiment: blockers of cytochrome P450 2C19 activity – biochemical, luminescence, ADME assay, primary screen (AID 778);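 note: plate controls were negative control wells for no effect and 2.5 mM tranylcypromine positive control for full effect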
Settings: CYP2C19 Supersomes, luciferin-H EGE luminescence, 30 min; at 5 µM; hits give high values

Sequence of Cytochrome P450 2C19 (Homo sapiens) (P33261 whole entry, looked up): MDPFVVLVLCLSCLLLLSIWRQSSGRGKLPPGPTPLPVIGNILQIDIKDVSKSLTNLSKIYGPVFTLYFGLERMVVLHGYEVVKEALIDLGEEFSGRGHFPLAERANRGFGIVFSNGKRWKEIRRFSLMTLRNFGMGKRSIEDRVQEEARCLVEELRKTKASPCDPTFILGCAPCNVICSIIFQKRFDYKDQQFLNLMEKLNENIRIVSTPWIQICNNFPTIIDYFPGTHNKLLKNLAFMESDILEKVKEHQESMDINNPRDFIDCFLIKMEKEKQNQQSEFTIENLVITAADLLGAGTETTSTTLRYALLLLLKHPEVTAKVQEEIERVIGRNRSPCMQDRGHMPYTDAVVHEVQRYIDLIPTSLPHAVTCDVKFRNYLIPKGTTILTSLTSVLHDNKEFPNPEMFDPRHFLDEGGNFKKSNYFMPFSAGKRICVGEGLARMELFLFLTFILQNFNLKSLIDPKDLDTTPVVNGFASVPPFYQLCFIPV

SMILES	inhibition
O=C(CSc1nnc(-c2ccccc2)o1)N1CCOCC1	-12.3%
N#C/C(=C(/O)Cc1cccc2ccccc12)c1nc2ccccc2s1	-0.2%
CCCCOc1ccc(C(=O)NCc2ccncc2)cc1	76.1% (active)
O=C1c2ccccc2C(=O)c2c1cccc2N1CCN(Cc2ccccc2)CC1	13.4%
Cc1ccc(NC(=O)NCC(c2cccnc2)N2CCOCC2)cc1 (configuration not stated)	-7.8%
CC(NC(=O)Nc1ccccc1)c1ccccc1 (configuration not stated)	24.8%
O=C(COC(=O)c1ccccc1SCC(=O)NC1CCCCC1)NC1CCCCC1	12.2%
CC(=O)Nc1ccc(S(=O)(=O)N2CCN(C3CCCCCCC3)CC2)cc1	25.7%
O=C1CCCc2c1nc(-c1cccc(Cl)c1)n2O	-3.8%
CN(Cc1ccccc1)Cc1ccccc1F	44.7%
O=C(CC(Cc1ccccc1)C(=O)O)NCCc1ccc2c(c1)OCO2 (configuration not stated)	4%
Cc1ccccc1NC(=O)Cc1nnc(SCC(=O)N2CCN(c3ccccc3)CC2)n1C	26.9%
NS(=O)(=O)c1cccnc1Nc1cccc(Cl)c1	40.5%
CCOC(=O)CSc1nnc(-c2ccco2)n1C	-5.6%
CC(=O)c1c(C)c[nH]c1C	-14.8%
C=CCn1c(SCc2nnc(-c3ccccc3)o2)nnc1C(O)c1ccccc1 (configuration not stated)	55% (active)
Cn1cc(CCC(=O)NCc2ccc3c(c2)OCO3)c2ccccc21	93.8% (active)
CCOC(=O)C1=C(CNC2CCCCC2)NC(=O)NC1c1cc(C)ccc1C (configuration not stated)	97.1% (active)
COc1ccc(C(=O)NN(C)c2nc(-c3ccccc3)cc(C)c2S(C)(=O)=O)cc1	10.6%
CCOC(=O)N1CCN(C(=O)C2CC(c3ccc(F)cc3)=NO2)CC1 (configuration not stated)	1.7%
CC(C)(C)NC(=O)CN(Cc1cccs1)C(=O)CNS(=O)(=O)c1ccccc1	4.4%
O=c1oc2cc(O)ccc2cc1-c1ccc(F)cc1	32.1%
CC1(C)C/C(=C(/C#N)C(N)=O)CCO1	-16.7%
CCOC(=O)N1CCC(NC(=O)C(C)n2c3ccccc3c3cnn(C)c(=O)c32)CC1 (configuration not stated)	5.1%
CC1=NN(C(=O)c2ccccc2Br)C(O)(c2cccnc2)C1 (configuration not stated)	16.7%

SMILES	inhibition
O=C(CSc1nc2c(cnn2-c2ccc(F)cc2)c(=O)[nH]1)N1CCCCCC1	2.3%
COc1ccc(/C=N/Nc2nc3ccccc3o2)cc1OC	-0.5%
Cc1ccc(CNC(=O)CCNC(=O)Cn2ccc3ccccc3c2=O)cc1	17.4%
CC1CCCC(NC(=O)CN2CCN(Cc3ccc(Cl)cc3)C2=O)C1C (configuration not stated)	18.3%
O=C(Cn1c(=O)sc2ccccc21)Nc1ccc2c(c1)OCCO2	7.6%
Cc1ccc(N(C(=O)CC2NC(=O)NC2=O)C2(C(=O)NC3CCCC3)CCCCC2)cc1 (configuration not stated)	-3.8%
COC(=O)CN1C(C)=Nc2ccc(Br)cc2C1c1ccccc1 (configuration not stated)	43.4%
CCNS(=O)(=O)c1ccc(NC(=O)Nc2cccc(C(F)(F)F)c2)cc1	1.1%
Cc1ccc(C(=O)Nc2nnc(-c3ccncc3)s2)o1	27%
COc1ccc(OCC(=O)NNC(=O)c2ccc(-c3ccccc3)cc2)cc1	-6%
O=C(NCc1ccco1)c1sc2cccc(F)c2c1Cl	-8.9%
C=CCn1c(SCC(=O)NCc2ccccc2)nnc1-c1cc(Br)ccc1O	91.6% (active)
c1ccc2c(c1)C(=NC1CCCCC1)NC2=NC1CCCCC1	4.5%
Fc1ccc2[nH]c3c(N4CCN(Cc5ccc6c(c5)OCO6)CC4)ncnc3c2c1	61.2% (active)
CN(C)c1ccc(NC(=O)c2ccncc2)c2ccccc12	90.3% (active)
CC(=NCc1ccc2c(c1)OCO2)C1=C(O)c2ccccc2C1=O	4.5%
CCn1c(CSc2ncccn2)nnc1SCC(=O)N1c2ccccc2CC1C (configuration not stated)	18.8%
CCCNC(=O)c1ccc(Cl)c(Cl)c1	-2.2%
Cc1nc2nc(COc3ccccc3)[nH]n2c(=O)c1C	-11.1%
COc1ccc(N(Cc2cc3cc(OC)ccc3[nH]c2=O)S(C)(=O)=O)cc1	18.7%
Cc1ccc(OCC(=O)N/N=C/c2ccncc2)cc1	96.3% (active)
CCCc1[nH]nc2c1C(c1ccc(OC)c(Cn3nc(C)c(Br)c3C)c1)C(C#N)=C(N)O2 (configuration not stated)	8%
Cc1cccc(C)c1NC(=O)c1ccc(CN2CCc3ccccc3C2)cc1	-19.5%
CSc1ccc(/C=N\NC(=O)COc2ccc(Cl)cc2Br)cc1	76.4% (active)
O=[N+]([O-])c1c(NCCO)cc(Sc2nc3ccccc3s2)c2nonc12	28.1%

SMILES	inhibition
CC(=O)N1C(=O)C2(Nc3ccccc3N2)c2ccccc21	-7.6%
Cc1cccc(N2C(=O)c3cccnc3C2=O)c1	10.5%
O=S(=O)(c1ccc(Br)cc1)n1ccc2ccccc21	66.4% (active)
CCOC(=O)Nc1ccc(S(=O)(=O)N(C)C(C)C)cc1	19.6%
N#Cc1c(/N=C/N2CCCC2)oc(-c2ccccc2)c1-c1ccccc1	45.7%
Cc1ccc(SCc2cc(=O)[nH]c(N3CCCCC3)n2)cc1	30.5%
CCCCCCC(=O)Nc1nc(C)c(-c2csc(Nc3cc(Cl)ccc3OC)n2)s1	-7.7%
CCCCOC(=O)Cn1c(=N)n(CCN(CC)CC)c2ccccc21	-29.6%
Cc1noc(C)c1S(=O)(=O)NCCc1ccc(S(N)(=O)=O)cc1	-13.5%
O=C(CCc1ccc(S(=O)(=O)NC2CCCCC2)cc1)NCc1ccccc1	63.1% (active)
O=c1[nH]c(=O)n(Cc2ccco2)c2c1C(C(F)(F)F)(C(F)(F)F)N=C(c1ccco1)N2	-12.6%
Cc1ccc(S(=O)(=O)Nc2ccc3ncccc3c2)cc1	89.8% (active)
CCC(=O)Nc1ccc(C(=O)Nc2cccc(OC)c2)cc1	-0.7%
CC1(C)CC(=O)C=C(NCCCNC2CCCCC2)C1	9.8%
CCCOC(=O)c1[nH]c2c(c1C)C(=O)CC(c1cc(OC)c(OC)c(OC)c1)C2 (configuration not stated)	38.4%
Cc1nn(CC(=O)Nc2ccc3c(c2)nc(CN2CCCCC2)n3C)c(=O)c2ccccc12	10.5%
CC12CCC(C(=O)N3CCN(c4ncccn4)CC3)(c3nc4ccccc4nc31)C2(C)C (configuration not stated)	31.7%
CCOC(=O)c1nnn(-c2nonc2-n2cccc2)c1CN1CCOCC1	3.7%
N#CC(C(N)=O)=C1CCC2(CC1)OCCCCO2	24.1%
Cc1cc(NC(=O)CN2CCCC(C)C2)n(-c2nc3ccccc3s2)n1 (configuration not stated)	-3.6%
C=CCNc1nnc(SCC(=O)N2CCCCC2)c2ccccc12	50.6% (active)
Cc1nc(C)c2c(c1C(F)(F)F)-c1ccccc1C2(F)F	-21.2%
CC(C)NC(=O)CCCn1c(=S)[nH]c2cc3c(cc2c1=O)OCO3	-9.6%
Cc1ccc(-c2nc(CS(=O)CC(=O)NC3CCCC3)c(C)o2)cc1 (configuration not stated)	32.1%
CCCC(O)(c1ccc(OC)cc1)C(CN(C)C)c1ccccc1 (configuration not stated)	-13.2%

SMILES	inhibition
COc1ccc2oc(C)c(NC(C)=O)c2c1	13.5%
CNC(=O)c1c(NC(NC(=O)c2ccco2)C(=O)c2ccc(Cl)cc2)sc2c1CCCC2 (configuration not stated)	21.4%
CCN(CC)S(=O)(=O)c1cccc(C(=O)NCC(=O)OCC(=O)NCc2ccccc2)c1	29.7%
CCn1nc(C(=O)OCC(=O)N2c3ccccc3CC2C)c2ccccc2c1=O (configuration not stated)	66.9% (active)
COC(=O)c1ccc(CN(c2ccccc2OC)S(=O)(=O)c2cccs2)o1	98.5% (active)
CCCC(=O)Nc1ccc(C(=O)NCCCn2ccnc2)cc1	52.2% (active)
Cc1ccc(OS(=O)Nc2cccc3nccnc23)cc1 (configuration not stated)	38.8%
Cc1ccc(C(=O)N/C(=C/C=C/c2ccccc2)C(=O)NCc2ccco2)cc1	50.8% (active)
Cc1cc(C)cc(OCC(=O)NNC(=O)c2cc3ccccc3oc2=O)c1	5.4%
CCSC1=C(C#N)C(=O)n2c1cc1c2CCCC1	10.1%
C=CCNc1nc(N)c(C(=C(C#N)C#N)c2ccccc2)s1	21.5%
CC1CCC(NS(=O)(=O)c2ccc3c(c2)n(C)c(=O)c(=O)n3C)CC1 (configuration not stated)	8.2%
CCOc1cccc(-c2nn3c(-c4ccccn4)nnc3s2)c1	-1.6%
Cc1ccc(-n2c(C)cc(/C=C(\C#N)C(=O)NCC3CCCO3)c2C)cc1 (configuration not stated)	31.5%
c1ccc2c(NCC3CCCO3)nc(-c3ccncc3)nc2c1 (configuration not stated)	94.5% (active)
c1ccc(-c2nnc(SCc3nc4ccccc4[nH]3)o2)cc1	95.2% (active)
Cc1ccc(C)c(NC(=O)C2CCCN2C(=O)OC(C)(C)C)c1 (configuration not stated)	11.7%
CC(N)C12CC3CC(CC(O)(C3)C1)C2 (configuration not stated)	6.1%
CCCCC(=O)Nc1ccc2c(c1)OCCO2	50.3% (active)
CCC(CC)C(=O)Nc1cccc(C(=O)N2CCCC2)c1	15.4%
Cc1cccc(C(=O)NCCCN2CCCC2=O)c1	21.8%
CCOC(=O)c1cc2occc2n1CC(=O)N1CCN(C(=O)c2ccco2)CC1	-4%
